Assay results taken from PubChem BioAssay AID1347426 (Functional Genomics Laboratory (NCATS/FGL), 2020).
The whole screen tested about 31,000 sequences, of which about 1,400 (4.5%) were called active. The sample as a whole holds a higher share of actives than the screen did. Unmarked numbers belong to inactive results.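 The calls were made as follows: active = median seed-adjusted z-score above 1 or below -1; inactive = the rest.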

experiment: Novel Modifiers of Survival Motor Neuron (SMN) Protein: Gene Identification via Genome-wide siRNA Screen; conditions: HEK293T SMN2-luciferase reporter, siRNA knockdown, 72 h; actives lie on both sides;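 also: luminescence tracks full-length SMN protein made from the SMN2 reporter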
Summary of the method: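 HEK293T cells stably expressing an SMN2 splicing/cDNA-luciferase reporter were reverse-transfected with a druggable-genome siRNA library and read by luminescence at 72 hours; hits defined by MAD score above 1.0 or below -1.0.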

Row | Sequence | median seed-adjusted z-score
1 | AGAGAAUCUCGAGGAUAUATT against ZNF74 | 1.17 (active)
2 | GGAACACUAUGAUGAGUUUTT against U2AF1 | 2.08 (active)
3 | GAACCAACCUGUCAAGUGATT against SELL | 0.554
4 | CGAAGGAUAUCUAUCAUCATT against NXF1 | -4.46 (active)
5 | ACAUGCAGCUGGUAAGGAUTT against MFSD4 | -1.89 (active)
6 | CUUGGAUACAGAUACGUUUTT against TLK1 | -0.0133
7 | GAAACCAAGUCAUAUGAAATT against CRTAP | 0.581
8 | GCUUCACCCUGGCUAGAAATT against ECHDC2 | -0.0827
9 | GCCUUAUGAUGGAAGAGAUTT against EYA2 | 0.111
10 | UCUCUACAACAAAAUUUAATT against POLR2L | -1.19 (active)
11 | CAAUCCAUGUCAUAGGGAATT against ZNF702 | 0.204
12 | CCGAAUGAGUUUGAACAUATT against ZNF48 | -0.116
13 | CGCAUCCAAGAGUACCUUUTT against ZNF229 | -0.497
14 | GGAUAACUUCUCCUUGUCATT against PRM3 | 0.249
15 | CAACGAUAUUUGGAUAUCUTT against DPP8 | -0.0209
16 | CUGGAACAGUGUACCCAAATT against CD2AP | 0.113
17 | CUCUUGUACCAGUUCCUGATT against SLC25A35 | -0.762
18 | GCCUGACCCGUGAGACAAATT against THY1 | -1.1 (active)
19 | GGCUUGAAGUAUGGAAAAATT against QRICH1 | -1.04 (active)
20 | AGCUCAACGUGCUGGAUUATT against PIP5KL1 | -0.819
21 | CAAUUUUGCAGGCAACUUUTT against SCYE1 | 0.437
22 | CCACUUUAAUAAACGUGCUTT against TIMM10 | 0.0738

Row | Sequence | median seed-adjusted z-score
23 | GCAUUGCCUCUAUACCAGATT against MALT1 | 0.442
24 | CUAUGUCGUUGAAAACCAUTT against KCNE1 | -0.347
25 | CACUAUCUAUUCCACCUUUTT against HTR1A | 0
26 | CCCUAAUUCUUCGUCAUAATT against AMIGO2 | -0.258
27 | CCAUGAGUGUGACUCUCAATT against ZNF599 | 0.0896
28 | AGAGAUACUUCUUAAAUCATT against YAP1 | -0.247
29 | GAUCUGGUCGAGUUUAAAATT against NAT2 | -0.0495
30 | CGAAGUUUCCUAUAGAGGATT against PCDHGA10 | 0.0621
31 | AGUUACUACCUUAUCCUCATT against POU2F2 | 0.163
32 | GUAUCGCUGUUUCUACGGUTT against LILRA1 | -0.231
33 | GGAUGAUAGAGGAAUUGUATT against SKIV2L2 | 0.642
34 | GGACAAAGUCCUAAAGAAATT against MGC21874 | -0.354
35 | GGACAUCUAUGUUAUAUGUTT against TRIM65 | -0.599
36 | CUACUUUUAUCUUGCAUAATT against ZNF264 | 0.617
37 | CAGUAUACGUGGUGCACGATT against PFKL | 0
38 | GGUCCAAAGGGAUCAGGAATT against EMR2 | 0.0569
39 | GAGAGAUAUUGAUCGACUUTT against ARG2 | -0.796
40 | CAUCAAUGACUCACCCUUUTT against RTN4R | -0.536
41 | CUCAGAGUGCAGAACCACATT against TRIM15 | 0.292
42 | GGGUAACCACUGACAUUCATT against SUPT5H | -4.02 (active)
43 | GACAGGACGUGAACAUGCATT against SLC22A18AS | 0.0382
44 | CGAAUAUGAUGAAGAUGUUTT against PHF17 | 1.01 (active)

Row | Sequence | median seed-adjusted z-score
45 | GGAGCAGUAUUGACAACAATT against NUFIP1 | -0.673
46 | GCUAGACCGACCCACCAUATT against FKBP6 | -1.12 (active)
47 | CCAUUGAUCUGCACUACUATT against NUP85 | 0.948
48 | GAAUUCAGCAUGACCGAUATT against GABPA | 1.43 (active)
49 | AGCACAAGGUGGAACCGGUTT against CYGB | -0.34
50 | CAAAACUAGUAAUCCUUAUTT against CDK8 | -1.47 (active)
51 | AGACCAACCCUGGUACUUUTT against SRMS | -1.58 (active)
52 | GCUGUUAAGUAUGCCCUUATT against AKR1A1 | -0.255
53 | UGAAAGGACUGGAGUCCAATT against OLFM1 | -0.103
54 | GGCUUGCUGUAAUUACCCATT against ABCB1 | -0.384
55 | GCCUAGAGCUAAGUACCAATT against CHUK | -0.613
56 | GCAGGCUAAUCGCAAUGAATT against ANXA13 | -0.467
57 | CAGUCACUGCACUACAGAATT against ATF7 | 0.903
58 | CAGUGAAGGUGAAAUUCGATT against UCHL5 | -0.358
59 | GACUAAAGAUUCAGAUAAATT against TRIM13 | 0.712
60 | GCAUCGUGAUCGUUCCAAUTT against CHD1L | 0.63
61 | CGAGUAUACAGUAUACAGATT against CHAF1B | 0.634
62 | GGGACAUCCUUUCCGGAAATT against NDUFS3 | -0.54
63 | CGUGUAUUCUUUCACUAAUTT against MFSD1 | -0.0833
64 | GGAGCAUUCUCAUUCGAGATT against CSTF3 | 0.0879
65 | CCUGUGCUGUUAUGAAGCUTT against APC2 | 0.00354
66 | CCGGCUACACCUUCCGUAATT against DNAJB8 | -1.09 (active)

Row | Sequence | median seed-adjusted z-score
67 | CUGCUCUAAUUACACCGUATT against CILP | 0.0436
68 | CUUAACCUGUGGAAUCGAATT against NIPA2 | -0.103
69 | GGAAUCUCAUUUUAUCGUATT against SLC7A2 | -0.245
70 | UCUACGACGUGGACGGUAATT against RCVRN | 0.562
71 | AGCCCUUGACCUUAUCUAATT against CSTB | 1.08 (active)
72 | CGGCGGAGUUUAUAGAUAATT against BCKDHA | -0.299
73 | GGGCAACUCUUCAUCUACATT against SLC5A10 | 0.669
74 | GCAACGUGUUGAUGAUGCATT against ADAD1 | -0.0795
75 | GACUCUGAGUAUAAAGUGATT against BARHL1 | 0.397
76 | CUAAUUUACUAUUACGCUUTT against F2R | -0.392
77 | GGUCUGGAGAAGGUGCAUATT against ANGPTL4 | 1.37 (active)
78 | GGGACACGCUAAAAGGAGATT against GNB4 | 0.015
79 | CUUCAGUUCGAAUACAUUUTT against RFC5 | -0.644
80 | GCUCUACUAUUUCUACGAUTT against SPPL2B | 0.0324
81 | GGCUUUUGAGCAUCCCAAUTT against CDK4 | 0.346
82 | GCUAUGGUGCUGUCGCUUATT against RHOXF2 | -0.331
83 | GACCGGCCGUUCAGAAUGATT against RPUSD1 | 0.327
84 | GGAGAGGGUUGACAAAGUATT against PCYT1A | 0.0429
85 | GUAUGUCACCUAUCACUGUTT against SLC25A38 | 0
86 | GAAUGUGCUAUGAAGCUUUTT against SPRR1B | -0.721
87 | GGAAUAUAAUAAGCGAAGATT against TAOK1 | -0.0533
88 | GGAUCAAGCUCACAAGGGATT against WDR36 | 0.00836

Row | Sequence | median seed-adjusted z-score
89 | CUGUGGGAGUUAUUGUCAATT against CDH13 | 0
90 | UGCACAUCAAGUAUCCUAATT against SLC30A10 | 0.523
91 | GAUCAUUGCUGGGAAUCUATT against GPR52 | -1.17 (active)
92 | GGGACCGAGAGAUCAGAUATT against PPAP2C | -1.12 (active)
93 | GCAGAAUUACAAGACAAGATT against VWA5A | 0
94 | GAUUCUUUUGAAAAAGUGATT against ZNF675 | -0.343
95 | GAUAAUGGAAGGUGAAUUUTT against PMS2L3 | 0.175
96 | GGGUUGCUAGAAAAUCGUATT against USP37 | 0.0907
97 | CAAUGGUCCAAGUCUAACATT against EEF1E1 | -1.45 (active)
98 | CUGUCCAUCUGGGUCGUGATT against SLC30A2 | -0.402
99 | AGAUAAGCAUGGUGCCCAATT against BPI | 0
100 | CAGUUUAUCUCAGACAUCUTT against CD9 | -1.02 (active)
101 | CUACAAAAGUUUUUCCAGATT against COX7A2L | 0
102 | GACGUGGAGUUGAUAAAGATT against DSC3 | 0.18
103 | ACGUGUUUGCUUCCACAAATT against NEURL2 | 1.39 (active)
104 | GAAAGAAAUCAACUGAUGATT against FBP1 | -0.221
105 | GACUAUAACUUCCCGAAAATT against SYT11 | 0.29
106 | ACCCAGAUAUGGAUCUGCATT against TTLL10 | 0.211
107 | GCGGGACAGAAGUUAGAUATT against HCCS | 0.00254
108 | GAUCUAUUCUUAAUGCCGATT against TFB1M | 0.172
109 | GGCGAAUUCCAUACCGUUATT against NEK2 | -0.276
